# In all, about 31,000 compounds went through this assay and about 360 (1.2%) were called active. The sample holds actives, similar compounds and a random draw of the others, so the mix is not that of the screen. The rule behind the calls is not given here.
# Target: DNA-binding protein inhibitor ID-4 (Homo sapiens) (UniProt P47928)
# Assay: PubChem AID 624137;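 note: a binder raises fluorescence above local background on the spot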
# Conditions: small molecule microarray, Flag-ID4 binding, fluorescence F/B
# Chain of DNA-binding protein inhibitor ID-4 (Homo sapiens) (P47928 whole entry, looked up): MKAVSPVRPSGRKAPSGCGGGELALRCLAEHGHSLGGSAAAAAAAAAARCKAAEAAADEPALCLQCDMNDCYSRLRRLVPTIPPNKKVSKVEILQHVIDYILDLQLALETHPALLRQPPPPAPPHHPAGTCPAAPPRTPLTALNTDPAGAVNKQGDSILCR
row,SMILES,outcome
1,C[C@H](CO)N1C[C@H](C)[C@H](CN(C)C(=O)c2ccncc2)Oc2cc(C#CC3(O)CCCC3)ccc2S1(=O)=O,inactive
2,C[C@@H]1CN([C@H](C)CO)C(=O)c2cc(C#CC3CCCC3)cnc2O[C@H]1CN(C)C(=O)C1CC1,inactive
3,COCC#Cc1ccc2c(c1)O[C@H](CN(C)CC1CC1)[C@H](C)CN([C@H](C)CO)S2(=O)=O,inactive
4,CN(C)c1ccc2c(c1)[C@@H]1C[C@@H](CC(=O)NCc3ccccn3)O[C@H](CO)[C@@H]1O2,inactive
5,O=C(C[C@@H]1C[C@@H]2c3cc(NS(=O)(=O)c4ccc(F)cc4)ccc3O[C@@H]2[C@@H](CO)O1)N1CCOCC1,inactive
6,C[C@@H]1CN([C@H](C)CO)C(=O)c2cc(-c3ccc(C#N)cc3)cnc2O[C@@H]1CN(C)CC1CC1,inactive
7,C[C@@H]1CN([C@@H](C)CO)S(=O)(=O)c2ccc(-c3ccc(C(=O)N(C)C)cc3)cc2O[C@@H]1CN(C)Cc1ccccc1C(=O)O,inactive
8,COc1ccccc1S(=O)(=O)N[C@@H]1C=C[C@H](CC(=O)N2CCOCC2)O[C@@H]1CO,inactive
9,COc1cccc(-c2cnc3c(c2)C(=O)N([C@@H](C)CO)C[C@@H](C)[C@@H](CN(C)Cc2ccc(C(=O)O)cc2)O3)c1,inactive
10,C[C@H]1CN([C@@H](C)CO)C(=O)c2cc(-c3ccc(C#N)cc3)cnc2O[C@@H]1CN(C)Cc1ccncc1,active
11,CNC[C@H]1Oc2cc(C#CC3CCCC3)ccc2S(=O)(=O)N([C@H](C)CO)C[C@@H]1C,inactive
12,Cc1cc2oc(C(=O)Nc3sc4c(c3C(=O)NCc3ccco3)CCC4)c(C)c2cc1C,active
13,N#Cc1c(NC(=O)C2CC(Cl)=CCC2C(=O)O)sc2c1CCC2 (stereo unspecified),active
14,CC(=O)N(C)C[C@H]1Oc2cc(C#Cc3ccccc3F)ccc2S(=O)(=O)N([C@H](C)CO)C[C@@H]1C,inactive
15,CNC[C@@H]1Oc2cc(C#Cc3ccc(F)cc3)ccc2S(=O)(=O)N([C@@H](C)CO)C[C@H]1C,inactive
16,C[C@H]1CN([C@@H](C)CO)S(=O)(=O)c2ccc(C3=CCCC3)cc2O[C@H]1CN(C)Cc1cccc(C(=O)O)c1,inactive
17,O=C(C[C@@H]1C=C[C@@H](NC(=O)c2cccnc2)[C@H](CO)O1)NCCN1CCCCC1,inactive
18,COCC#Cc1cnc2c(c1)C(=O)N([C@H](C)CO)C[C@@H](C)[C@@H](CN(C)Cc1ccccc1F)O2,inactive
19,C[C@@H]1CN([C@@H](C)CO)C(=O)c2cc(-c3ccccc3F)cnc2O[C@@H]1CN(C)Cc1cccc(F)c1,inactive
20,C[C@@H]1CN([C@H](C)CO)C(=O)c2cc(-c3cccc(F)c3)cnc2O[C@@H]1CN(C)C,inactive
21,O=C(C[C@@H]1C=C[C@@H](NC(=O)C2CCC2)[C@H](CO)O1)NCC1CC1,inactive
22,O=C(C[C@H]1C=C[C@@H](NC(=O)C2CC2)[C@H](CO)O1)NCC1CC1,inactive
23,CCC(=O)N[C@H]1C=C[C@@H](CC(=O)NCC2CCCCC2)O[C@H]1CO,inactive
24,CN(C)C(=O)C[C@H]1CC[C@@H](NC(=O)C2CC2)[C@@H](CO)O1,inactive
25,C[C@H](CO)N1C[C@H](C)[C@H](CN(C)C(=O)c2ccccc2)OCCCC[C@H](C)Oc2ccc(NS(C)(=O)=O)cc2C1=O,inactive
26,Cc1ccc(-c2ccc3c(c2)O[C@H](CN(C)C)[C@@H](C)CN([C@@H](C)CO)S3(=O)=O)cc1,inactive

row,SMILES,outcome
1,O=C(C[C@@H]1C=C[C@H](NC(=O)CCN2CCCCC2)[C@H](CO)O1)NCc1ccc(Cl)c(Cl)c1,inactive
2,Cc1c(NC(=O)/C(C#N)=C/c2ccccc2Cl)c(=O)n(-c2ccccc2)n1C,active
3,CCn1c(SCC(=O)Nc2sc3c(c2C#N)CCCC3)nnc1-c1ccccc1O,active
4,CC(=O)N(C)C[C@H]1Oc2ncc(-c3cccc(F)c3)cc2C(=O)N([C@@H](C)CO)C[C@H]1C,inactive
5,c1ccc2[nH]c(CSc3nc4ccccc4[nH]3)nc2c1,inactive
6,CO[C@@H](CN(C)S(=O)(=O)c1ccc(F)cc1)[C@H](C)CN(C(=O)Nc1ccccc1F)[C@@H](C)CO,inactive
7,COCC(=O)N[C@H]1C=C[C@H](CC(=O)N2CCCCC2)O[C@H]1CO,inactive
8,CCCN(C)C[C@H]1Oc2ncc(C#CC3CCCCC3)cc2C(=O)N([C@H](C)CO)C[C@@H]1C,inactive
9,CN(C)C(=O)C[C@H]1C=C[C@@H](NC(=O)C2CCC2)[C@@H](CO)O1,inactive
10,C[C@H]1CN([C@@H](C)CO)C(=O)c2cc(Br)cnc2O[C@H]1CN(C)CC1CCCC1,inactive
11,O=[N+]([O-])c1ccccc1CN1CCN(Cc2cccc(Oc3ccccc3)c2)CC1,inactive
12,O=C(C[C@@H]1CC[C@@H](NC(=O)C2CC2)[C@@H](CO)O1)NCc1ccccc1Cl,inactive
13,CN(C)c1ccc2c(c1)[C@H]1C[C@H](CC(=O)NCc3ccc(Cl)cc3)O[C@H](CO)[C@H]1O2,inactive
14,O=C(C[C@@H]1C=C[C@H](NC(=O)CN2CCOCC2)[C@@H](CO)O1)NCc1cccc(F)c1,inactive
15,CC(C)CC#Cc1cnc2c(c1)C(=O)N([C@@H](C)CO)C[C@H](C)[C@@H](CN(C)C(=O)c1ccc(F)cc1)O2,inactive
16,CC(C)CC#Cc1cnc2c(c1)C(=O)N([C@@H](C)CO)C[C@H](C)[C@@H](CN(C)C(=O)c1cccc(F)c1)O2,inactive
17,C[C@H](CO)N1C[C@H](C)[C@H](CN(C)C(=O)C2CCCCC2)Oc2ncc(C#CC3CC3)cc2C1=O,inactive
18,COc1ccccc1-c1ccc2c(c1)O[C@H](CN(C)C(=O)c1cccnc1)[C@@H](C)CN([C@H](C)CO)S2(=O)=O,inactive
19,CNC[C@H]1Oc2ncc(-c3ccccc3F)cc2C(=O)N([C@H](C)CO)C[C@H]1C,inactive
20,C[C@H]1CN([C@@H](C)CO)S(=O)(=O)c2ccc(-c3ccccc3F)cc2O[C@H]1CN(C)C(=O)C1CC1,inactive
21,C/C=C/c1ccc2c(c1)O[C@@H](CN(C)CC1CCOCC1)[C@@H](C)CN([C@H](C)CO)S2(=O)=O,inactive
22,CCOC(=O)c1c(NC(=O)C(C)Oc2ccc3c(C)cc(=O)oc3c2)sc2c1CCC2 (stereo unspecified),inactive
23,C[C@H](O)C#Cc1cnc2c(c1)C(=O)N([C@H](C)CO)C[C@@H](C)[C@H](CN(C)CC1CCCCC1)O2,inactive
24,CCCNC(=O)C[C@@H]1C[C@@H]2c3cc(N(C)C)ccc3O[C@@H]2[C@H](CO)O1,inactive
25,COc1ccc(CN(C)C[C@@H]2Oc3ccc(NC(=O)Nc4ccc(OC)cc4)cc3CC(=O)N([C@H](C)CO)C[C@H]2C)cc1,inactive
26,O=C(C[C@@H]1C=C[C@@H](NC(=O)c2ccccn2)[C@@H](CO)O1)NCc1cc(F)cc(F)c1,inactive

row,SMILES,outcome
1,C[C@@H]1CN([C@H](C)CO)S(=O)(=O)c2ccc(C#CCN(C)C)cc2O[C@@H]1CN(C)C,inactive
2,O=C(C[C@H]1CC[C@@H](NC(=O)c2ccncc2)[C@@H](CO)O1)NCC1CC1,inactive
3,CCCN(C)C[C@@H]1Oc2ncc(-c3ccccc3F)cc2C(=O)N([C@@H](C)CO)C[C@@H]1C,inactive
4,O=C(CSc1nnnn1-c1ccccc1)Nc1ccccc1C(=O)c1ccccc1,inactive
5,Cc1ccccc1-c1cnc2c(c1)C(=O)N([C@@H](C)CO)C[C@@H](C)[C@@H](CN(C)CC1CCOCC1)O2,inactive
6,C[C@@H]1CN([C@H](C)CO)C(=O)c2cc(Br)cnc2O[C@@H]1CN(C)C(=O)C1CC1,inactive
7,C[C@H]1CN([C@@H](C)CO)S(=O)(=O)c2ccc(C3=CCCCC3)cc2O[C@@H]1CN(C)Cc1ccccc1,inactive
8,COc1ccccc1-c1cnc2c(c1)C(=O)N([C@@H](C)CO)C[C@H](C)[C@H](CN(C)C(=O)c1ccncc1)O2,inactive
9,C[C@@H]1CN([C@H](C)CO)C(=O)c2cc(-c3ccncc3)cnc2O[C@H]1CN(C)C,inactive
10,COc1ccc(CN(C)C[C@H]2Oc3ccc(NC(=O)Cc4ccccc4)cc3CC(=O)N([C@@H](C)CO)C[C@@H]2C)cc1,inactive
11,C[C@@H]1CN([C@@H](C)CO)C(=O)Cc2cc(NC(=O)CCN3CCOCC3)ccc2O[C@@H]1CN(C)C(=O)Nc1cccc2ccccc12,active
12,C[C@H](CO)N1C[C@H](C)[C@H](CN(C)Cc2ccncc2)Oc2ccc(NC(=O)Cc3cn(C)c4ccccc34)cc2CC1=O,inactive
13,O=C(C[C@H]1CC[C@@H](NC(=O)Nc2cc(F)ccc2F)[C@@H](CO)O1)NCc1ccncn1,inactive
14,C[C@H]1CN([C@@H](C)CO)C(=O)c2cc(C#Cc3ccccc3F)cnc2O[C@H]1CN(C)C,inactive
15,CCCC#Cc1ccc2c(c1)O[C@@H](CN(C)S(=O)(=O)c1cccc(OC)c1)[C@H](C)CN([C@@H](C)CO)S2(=O)=O,inactive
16,CC(C)NC(=O)N(C)C[C@@H]1Oc2ccc(N(C)C)cc2C(=O)N([C@@H](C)CO)C[C@H]1C,inactive
17,CN(C)C(=O)C[C@H]1C=C[C@@H](NC(=O)c2ccc(F)cc2)[C@@H](CO)O1,inactive
18,COC(=O)c1ccccc1NC(=O)CN(c1ccc2c(c1)OCCO2)S(C)(=O)=O,inactive
19,C[C@H](CO)N1C[C@H](C)[C@H](CN(C)C(=O)Nc2ccccc2)Oc2ccc(NC(=O)CCN3CCOCC3)cc2CC1=O,inactive
20,COc1cc(S(=O)(=O)NCCN2CCOCC2)ccc1Br,inactive
21,COc1ccc(CN(C)C[C@@H]2Oc3ccc(NC(=O)Nc4ccc5c(c4)OCO5)cc3CC(=O)N([C@H](C)CO)C[C@H]2C)cc1,active
22,COc1cc(NC(=O)COc2ccccc2Br)c(OC)cc1Cl,inactive
23,C[C@@H]1CN([C@H](C)CO)C(=O)c2cc(C#Cc3cccc(F)c3)cnc2O[C@H]1CN(C)Cc1ccccn1,inactive
24,C[C@@H]1CN([C@H](C)CO)C(=O)c2ccccc2-c2ccccc2CO[C@@H]1CN(C)S(=O)(=O)CC(F)(F)F,inactive

# Source: PubChem BioAssay AID624137 (Broad Institute, 2012)
